Records with an inconclusive call do not appear. Calls of active or inactive are those of the source. The call rests on the fitted dose curve; in most records, active means well fitted curve in the direction sought with a large enough effect in the repeat runs; inconclusive means weak or mixed curves; inactive means no such curve, though single readings can be large; an effect the other way counts as inactive or inconclusive.
Key:
[1] = A CellTox Green Cytotoxicity Assay to monitor cytotoxicity in HEK293 cells - 40 hour (AID 1224871); further: nearly all actives have a fitted effect of over 45% in size
How it was run: (§1)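 Read-out: fluorescence of a cell-impermeant cyanine dye staining DNA of dead cells, proportional to cytotoxicity. HEK293, 600 cells/well with reagent, compound (23 nL DMSO) added after 5 h; reads at 0, 8, 16, 24, 32, 40 h.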

[2] = qHTS RealTime-Glo MT Cell Viability Assay in HEK293 cells - 16 hour (AID 1224872); further: top concentration of the series differs between compounds; nearly all actives have a fitted effect of over 50% in size
How it was run: (§2)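 Cells + reagent dispensed (600 cells/well, HEK293) → 5 h at 37 C/5% CO2 → 23 nL compound in DMSO pinned → 40 h at 37 C → luminescence read at 0, 8, 16, 24, 32, 40 h.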

[3] = qHTS RealTime-Glo MT Cell Viability Assay in HepG2 cells - 8 hour (AID 1224873); further: nearly all actives have a fitted effect of over 55% in size
How it was run: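 HepG2 cells mixed with RealTime-Glo MT reagents (NanoLuc plus cell-permeant prosubstrate) were seeded at 600 cells/well, incubated 5 h at 37 C/5% CO2, then pinned with compounds in DMSO; nonlytic luminescence tracked viability during 40 h treatment.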

[4] = qHTS RealTime-Glo MT Cell Viability Assay in HEK293 cells - 40 hour (AID 1224874); conditions: RealTime-Glo luminescence; max response: hits give low values; further: nearly all actives have a fitted effect of over 50% in size
How it was run: (§3)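 Luminescence readout at each listed time point; HEK293, 600 cells/well, RealTime-Glo MT reagent added with cells; compounds pinned (23 nL in DMSO) after 5 h at 37 C; continuous culture at 37 C.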

[5] = A CellTox Green Cytotoxicity Assay to monitor cytotoxicity in HEK293 cells - 24 hour (AID 1224875); further: series mostly up to about 77 µM; nearly all actives have a fitted effect of over 45% in size
How it was run: as §1

[6] = A CellTox Green Cytotoxicity Assay to monitor cytotoxicity in HepG2 cells - 16 hour (AID 1224876); further: nearly all actives have a fitted effect of over 45% in size
How it was run: (§4)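 HepG2, 600 cells/well premixed w/ CellTox Green; 5 h settle, 37 C/5% CO2; pintool cpd add (DMSO); 37 C, 40 h; fluorescence read at 0, 8, 16, 24, 32, 40 h.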

[7] = qHTS RealTime-Glo MT Cell Viability Assay in HepG2 cells - 32 hour (AID 1224877); further: nearly all actives have a fitted effect of over 55% in size
How it was run: (§5)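 Real-time, nonlytic viability: 600 HepG2 cells/well mixed with NanoLuc enzyme plus prosubstrate; 5 h settle, compound (DMSO) added by pintool; luminescence monitored over 40 h at 37 C.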

[8] = A CellTox Green Cytotoxicity Assay to monitor cytotoxicity in HepG2 cells - 24 hour (AID 1224878); further: nearly all actives have a fitted effect of over 45% in size
How it was run: as §4

[9] = A CellTox Green Cytotoxicity Assay to monitor cytotoxicity in HepG2 cells - 40 hour (AID 1224879); further: nearly all actives have a fitted effect of over 40% in size
How it was run: as §4

[10] = qHTS RealTime-Glo MT Cell Viability Assay in HEK293 cells - 0 hour (AID 1224880)
How it was run: as §3

[11] = A CellTox Green Cytotoxicity Assay to monitor cytotoxicity in HEK293 cells - 32 hour (AID 1224881); further: nearly all actives have a fitted effect of over 40% in size
How it was run: as §1

[12] = A CellTox Green Cytotoxicity Assay to monitor cytotoxicity in HepG2 cells - 0 hour (AID 1224882); further: nearly all actives have a fitted effect of over 35% in size
How it was run: as §4

[13] = A CellTox Green Cytotoxicity Assay to monitor cytotoxicity in HepG2 cells - 32 hour (AID 1224883); further: nearly all actives have a fitted effect of over 50% in size
How it was run: as §4

[14] = A CellTox Green Cytotoxicity Assay to monitor cytotoxicity in HEK293 cells - 8 hour (AID 1224884); further: nearly all actives have a fitted effect of over 35% in size
How it was run: as §1

[15] = qHTS RealTime-Glo MT Cell Viability Assay in HepG2 cells - 16 hour (AID 1224885); further: nearly all actives have a fitted effect of over 50% in size
How it was run: as §5

[16] = qHTS RealTime-Glo MT Cell Viability Assay in HEK293 cells - 24 hour (AID 1224886)
How it was run: as §2

[17] = qHTS RealTime-Glo MT Cell Viability Assay in HEK293 cells - 8 hour (AID 1224887)
How it was run: as §3

[18] = A CellTox Green Cytotoxicity Assay to monitor cytotoxicity in HEK293 cells - 16 hour (AID 1224888); further: nearly all actives have a fitted effect of over 35% in size
How it was run: as §1

[19] = qHTS RealTime-Glo MT Cell Viability Assay in HepG2 cells - 0 hour (AID 1224889); further: nearly all actives have a fitted effect of over 50% in size
How it was run: as §5

[20] = A CellTox Green Cytotoxicity Assay to monitor cytotoxicity in HepG2 cells - 8 hour (AID 1224890); further: nearly all actives have a fitted effect of over 45% in size
How it was run: as §4
On the % scale 0 is the no-effect control and ±100 the full control effect.

OP(O)c1ccccc1
inactive: Potency [1] | Potency [2] | outcome [3] | max response [4] 9.39% | Potency [5] | Potency [6] | Potency [7] | Potency [8] | Potency [9] | outcome [10] | Potency [11] | outcome [12] | Potency [13] | Potency [14] | Potency [15] | Potency [16] | Potency [17] | Potency [18] | outcome [19] | Potency [20]

CC[C@@H](CO)NC(=O)[C@@H]1C=C2c3cccc4[nH]cc(c34)C[C@H]2N(C)C1
inactive: Potency [1] | Potency [2] | outcome [3] | max response [4] 1.11% | Potency [5] | Potency [6] | Potency [7] | Potency [8] | Potency [9] | outcome [10] | Potency [11] | outcome [12] | Potency [13] | Potency [14] | Potency [15] | Potency [16] | Potency [17] | Potency [18] | outcome [19] | Potency [20]

C[C@@H](N)[C@@H](O)c1ccccc1
inactive: Potency [1] | Potency [2] | outcome [3] | max response [4] 1.05% | Potency [5] | Potency [6] | Potency [7] | Potency [8] | Potency [9] | outcome [10] | Potency [11] | outcome [12] | Potency [13] | Potency [14] | Potency [15] | Potency [16] | Potency [17] | outcome [19] | Potency [20]

[P]#[In]
inactive: Potency [1] | Potency [2] | outcome [3] | max response [4] 0.3% | Potency [5] | Potency [6] | Potency [7] | Potency [8] | Potency [9] | outcome [10] | Potency [11] | outcome [12] | Potency [13] | Potency [14] | Potency [15] | Potency [16] | Potency [17] | outcome [19] | Potency [20]

Cc1cc(OC(=O)N(C)C)nn1C(=O)N(C)C
inactive: Potency [1] | Potency [2] | outcome [3] | max response [4] 2% | Potency [5] | Potency [6] | Potency [7] | Potency [8] | Potency [9] | outcome [10] | Potency [11] | outcome [12] | Potency [13] | Potency [14] | Potency [15] | Potency [16] | Potency [17] | Potency [18] | Potency [20]

CC(=O)CN(CC(C)=O)N=O
inactive: Potency [1] | Potency [2] | outcome [3] | max response [4] 5.04% | Potency [5] | Potency [6] | Potency [7] | Potency [8] | Potency [9] | outcome [10] | Potency [11] | outcome [12] | Potency [13] | Potency [14] | Potency [15] | Potency [16] | Potency [17] | Potency [18] | Potency [20]

CNC(=O)Oc1ccccc1C(C)C
inactive: Potency [1] | Potency [2] | outcome [3] | max response [4] 3.33% | Potency [5] | Potency [6] | Potency [7] | Potency [8] | Potency [9] | outcome [10] | Potency [11] | outcome [12] | Potency [13] | Potency [14] | Potency [15] | Potency [16] | Potency [17] | Potency [18] | outcome [19] | Potency [20]

CCCCCCCC(=O)Cl
inactive: Potency [1] | Potency [2] | outcome [3] | max response [4] 5.36% | Potency [5] | Potency [6] | Potency [7] | Potency [8] | Potency [9] | outcome [10] | Potency [11] | outcome [12] | Potency [13] | Potency [14] | Potency [15] | Potency [16] | Potency [17] | Potency [18] | outcome [19] | Potency [20]

CCCOc1nn(C(=O)NS(=O)(=O)c2ccccc2C(=O)OC)c(=O)n1C
inactive: Potency [1] | Potency [2] | outcome [3] | max response [4] 22.1% | Potency [5] | Potency [6] | Potency [7] | Potency [8] | Potency [9] | outcome [10] | Potency [11] | outcome [12] | Potency [13] | Potency [14] | Potency [15] | Potency [16] | Potency [17] | outcome [19] | Potency [20]

O=C(O)c1c(Cl)ccc2cc(Cl)cnc12
inactive: Potency [1] | Potency [2] | outcome [3] | max response [4] 17.7% | Potency [5] | Potency [6] | Potency [7] | Potency [8] | Potency [9] | outcome [10] | Potency [11] | outcome [12] | Potency [13] | Potency [14] | Potency [15] | Potency [16] | Potency [17] | Potency [18] | Potency [20]

CCC1(c2cccc(O)c2)CCCCN(C)C1 (configuration not stated)
inactive: Potency [1] | Potency [2] | outcome [3] | max response [4] 3.71% | Potency [5] | Potency [6] | Potency [7] | Potency [8] | Potency [9] | outcome [10] | Potency [11] | outcome [12] | Potency [13] | Potency [14] | Potency [15] | Potency [16] | Potency [17] | Potency [18] | Potency [20]

COc1cc(CC(C)N)cc(OC)c1OC (configuration not stated)
inactive: Potency [1] | Potency [2] | outcome [3] | max response [4] -3.07% | Potency [5] | Potency [6] | Potency [7] | Potency [8] | Potency [9] | outcome [10] | Potency [11] | outcome [12] | Potency [13] | Potency [14] | Potency [15] | Potency [16] | Potency [17] | Potency [18] | outcome [19] | Potency [20]

COc1ccc(CN2CCNCC2)c(OC)c1OC
inactive: Potency [1] | Potency [2] | outcome [3] | max response [4] 5.58% | Potency [5] | Potency [6] | Potency [7] | Potency [8] | Potency [9] | outcome [10] | Potency [11] | outcome [12] | Potency [13] | Potency [14] | Potency [15] | Potency [16] | Potency [17] | outcome [19] | Potency [20]

Reference: PubChem BioAssay (Tox21)
